Compounds with a hit are over-represented: about 22% of the library has one in this group of screens.
CYP2C9 act – increases human cytochrome P450 2C9 activity. P11712. recombinant CYP2C9, luciferin-H conversion, luminescence; hits give high values; factor 1 = untreated enzyme, 0 = blocked. activation factor at 5 µM. 96,000 compounds, 1.4% hits. AID 1024;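 active means activation factor of 2 or more for CYP2C9 at a 5 µM dose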;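 further: 0 = sulfaphenazole-blocked wells and 1 = vehicle-only wells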
Target sequence (P11712 whole entry, looked up): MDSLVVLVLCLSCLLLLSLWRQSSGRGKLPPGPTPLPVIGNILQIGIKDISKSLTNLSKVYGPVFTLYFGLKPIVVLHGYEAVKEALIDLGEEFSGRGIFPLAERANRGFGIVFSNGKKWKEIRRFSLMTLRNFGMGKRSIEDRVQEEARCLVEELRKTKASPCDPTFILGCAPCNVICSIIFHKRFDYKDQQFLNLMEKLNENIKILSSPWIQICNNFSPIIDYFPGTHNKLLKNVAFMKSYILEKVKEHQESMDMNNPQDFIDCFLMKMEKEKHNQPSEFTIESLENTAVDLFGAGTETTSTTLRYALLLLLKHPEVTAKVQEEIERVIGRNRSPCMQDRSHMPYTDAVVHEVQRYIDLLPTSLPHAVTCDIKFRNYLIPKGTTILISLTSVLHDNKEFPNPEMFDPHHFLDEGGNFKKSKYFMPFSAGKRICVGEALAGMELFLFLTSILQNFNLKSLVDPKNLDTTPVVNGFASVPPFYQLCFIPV
Measles CPE – protection of cells from measles virus. Measles virus-infected cells, CPE protection, absorbance. protection (pct of control), % at 4 µM. 140,000 compounds, 1.5% hits; in the data active means protection mostly above about 24%, no sharp cut-off; inactive means mostly below about 26%
CYP2C19 inh – inhibitors of human CYP2C19; P33261; CYP2C19 Supersomes, luciferin-H EGE luminescence, 30 min; inhibition, % at 5 µM; 96,000 compounds, 21% hits; AID 778;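 active means CYP2C19 inhibition above a set limit at 5 µM in the primary screen, cut at about 50% in these data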;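 further: plate controls were negative control wells for no effect and 2.5 mM tranylcypromine positive control for full effect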
CYP2C9 inh – inhibitors of human CYP2C9. P11712. 96,000 compounds, 20% hits. CYP2C9 Supersomes, luciferin-H conversion, luminescence. inhibition, % at 5 µM;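 active means blocking of liver enzyme CYP2C9 beyond about 50% at 5 µM, limit read from the data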
CYP2C19 act – activators of human cytochrome P450 2C19; P33261; recombinant CYP2C19, luciferin-H EGE luminescence; hits give high values; 0 = fully inhibited enzyme, 1 = untreated enzyme; activation factor at 5 µM; 96,000 tested, under 10 active;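 active means activation factor of at least 2 at 5 µM in the primary screen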;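 further: 0 = wells with 2.5 mM tranylcypromine and 1 = vehicle-only wells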
Starred values were filed as active, the others as inactive; / = no result given.

SMILES	CYP2C9 act	Measles CPE	CYP2C19 inh	CYP2C9 inh	CYP2C19 act
CC(C)C(NC(=O)c1cccs1)C(=O)NC1=NCCS1 (configuration not stated)	0.7	24	54*	27	0.5
C=CCN1C(=O)C(Cc2ccc(F)cc2)S/C1=N/N=C/c1ccco1 (configuration not stated)	/	9	/	/	/
CC(C)CC(NC(=O)C1CCC(C)CC1)C(=O)NCc1ccccn1 (configuration not stated)	0.5	2	36	45	0.6
Cc1nc2c(c3c1[nH]c1ccccc13)C(=O)CC(C)(C)C2	2.8*	12	39	-183	0.6
Cc1ccc(-c2cc(C(=O)OCC(=O)Nc3cc(C)on3)c3ccccc3n2)c(C)c1	0.2	6	25	79*	0.7
CC(=O)Nc1ccc(NC(=O)CNS(=O)(=O)c2ccc(C)cc2)cc1	0.7	23	42	28	0.6
COc1cc2nc(CN(C)CC(=O)Nc3ccc(N4CCOCC4)cc3)[nH]c(=O)c2cc1OC	0.8	/	9	18	0.9
COc1ccc(OC)c(C2CC(=O)N3CN(c4ccc(C)c(Cl)c4)CSC3=C2C#N)c1 (configuration not stated)	0	4	54*	96*	0.5
CCOc1cc(C(=O)OC(C)C(=O)Nc2ncc(Cl)cc2Cl)ccc1OCC(=O)N1CCOCC1 (configuration not stated)	/	6	/	/	/
CCn1c(Cc2ccccc2)nnc1SCC(=O)Nc1cc(C)on1	0.9	3	49	13	0.5
NS(=O)(=O)c1ccc(Nc2nc(-c3ccc4ccccc4c3)cs2)cc1	1.1	33	-3	-6	1
COc1cc(/C=C/C(=O)N2CCOCC2)ccc1OCc1ccccc1	/	94*	/	/	/
CCC(=O)N1CCc2cc(S(=O)(=O)NCCCN3CCN(Cc4ccccc4)CC3)ccc21	0.7	2	19	25	0.8
CCOc1c(Br)cc(CNCc2cccs2)cc1OC	/	5	/	/	/
CCC(C)c1ccc(-c2cc(C(=O)OCC(=O)Nc3cc(C)on3)c3ccccc3n2)cc1 (configuration not stated)	0.7	5	51*	30	0.5
CC(C)c1ccc(C(C(=O)NC(C)(C)C)N(C(=O)CNC(=O)c2ccco2)c2cccnc2)cc1 (configuration not stated)	/	9	/	/	/
NC(=O)CNC(=O)[C@@H]1CC2(CC(c3ccc(Cl)cc3)=NO2)CN1C(=O)c1ccc(Br)cc1 (some centres not stated)	0.9	0	4	10	1
N#C/C(=C\N1CCOCC1)c1ccccc1	0.8	2	57*	24	0.4
CC(=O)c1c(COC(=O)c2ccco2)nc2ccccc2[n+]1[O-]	0.4	/	60*	63*	0.4
Cc1ccc(-n2nnnc2-c2ccco2)cc1	/	19	/	/	/
Cc1cccc(Cn2cccc2/C=C2/C(=N)N3C=CSC3=NC2=O)c1	/	14	/	/	/
CC(=O)c1cccc(-n2nnnc2SCC(=O)Nc2ccccc2N2CCCCC2)c1	0.1	32	96*	87*	0
N#Cc1c(C(F)(F)F)cc(-c2ccc(Cl)cc2)[nH]c1=O	0.4	3	0	55*	1
Brc1c(CSc2nnc(-c3ccco3)o2)nc2ccccn12	2.2*	13	78*	-122	0.2
O=C(CSc1cccc2cccnc12)OCC(=O)c1ccccc1	2.6*	-1	28	-157	0.7
SMILES	CYP2C9 act	Measles CPE	CYP2C19 inh	CYP2C9 inh	CYP2C19 act
O=C(COc1ccccc1Cl)Nc1ccc2c(c1)OCCO2	0.8	11	30	22	0.7
COc1ccc(S(=O)(=O)N(CC(=O)NC2CC2)C2CCCCC2)cc1Cl	0.3	22	59*	72*	0.4
COC(Cc1nnc(SC)n1-c1ccccc1)OC	1	3	9	4	0.9
CS/C(=N\S(=O)(=O)c1ccccc1)c1ccccc1	/	27	/	/	/
O=C(CN1C(=O)CSC1=O)Nc1ccc(C(=O)O)cc1	1.1	102*	25	-6	0.8
COc1cc(C(=O)Nc2ccc(C(C)=O)cc2)c(Br)c(OC)c1OC	/	8	/	/	/
COc1cc2[nH]cc(C(=O)NCCc3ccccc3)c(=O)c2cc1OC	/	11	/	/	/
Cn1c(CN2CCCC2)nc2cc(NS(=O)(=O)c3ccc(Cl)cc3)ccc21	1	8	20	2	0.8
Cc1cc(C(=O)CN2C(=O)c3ccccc3C2=O)c(C)n1Cc1cccs1	/	17	/	/	/
O=C(c1ccc(S(=O)(=O)N2CCOCC2)cc1)N1CCCc2ccccc21	0.7	17	56*	28	0.4
